Reference: ChEMBL document CHEMBL3433997, “St. Jude Leishmania screening dataset” (2016)

Assays:
Assay type in all cases: functional
[1] = target: Solute carrier family 2, facilitated glucose transporter member 1 (Homo sapiens) (UniProt P11166); test: ST_JUDE_LEISH: Cytotoxicity at 2uM final concentration against transgenic Leishmania Mexicana promastigotes LmGLUT1 that are glucose transport deficient and complemented with the human glucose transporter GLUT1. Activity is measured by DNA content using SYBR green in vitro
[2] = target: Hexose transporter 1 (Plasmodium falciparum) (UniProt O97467); test: ST_JUDE_LEISH: Cytotoxicity at 2uM final concentration against transgenic Leishmania Mexicana promastigotes LmPfHT that are glucose transport deficient and complemented with the Plasmodium falciparum hexose transporter. Activity is measured by DNA content using SYBR green in vitro
[3] = target: Glucose transporter (Leishmania mexicana) (UniProt O61059); test: ST_JUDE_LEISH: Cytotoxicity at 2uM final concentration against transgenic Leishmania Mexicana promastigotes LmGT2 that are glucose transport deficient and complemented with the L. Mexicana glucose transporter 2. Activity is measured by DNA content using SYBR green in vitro

Solute carrier family 2, facilitated glucose transporter member 1 (Homo sapiens), sequence (P11166 whole entry): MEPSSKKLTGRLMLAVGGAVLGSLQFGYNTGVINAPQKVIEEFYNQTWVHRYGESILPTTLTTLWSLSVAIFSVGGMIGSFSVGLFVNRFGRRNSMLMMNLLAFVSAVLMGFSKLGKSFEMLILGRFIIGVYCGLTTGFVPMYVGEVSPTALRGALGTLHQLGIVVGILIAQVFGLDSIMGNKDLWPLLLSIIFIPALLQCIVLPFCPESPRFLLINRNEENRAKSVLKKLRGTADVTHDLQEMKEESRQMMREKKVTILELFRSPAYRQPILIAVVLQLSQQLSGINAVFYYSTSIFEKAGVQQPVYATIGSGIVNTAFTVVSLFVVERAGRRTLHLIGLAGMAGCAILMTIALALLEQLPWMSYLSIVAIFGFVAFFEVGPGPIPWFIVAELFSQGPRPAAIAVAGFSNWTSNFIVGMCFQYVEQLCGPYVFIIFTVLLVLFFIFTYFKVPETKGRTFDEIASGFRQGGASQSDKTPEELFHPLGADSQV

## COc1ccc(Cn2cncc2CN(CCC(C)C)C(=O)c2ccc(Cl)nc2Cl)cc1
[1]
  inhibition: 2.52%
[2]
  inhibition: 2.14%
[3]
  inhibition: 2.49%

## COc1ccc2nccc(N3CCC(CCNCc4ccc5c(n4)NC(=O)CO5)CC3)c2n1
[1]
  inhibition: 0.66%
[2]
  inhibition: 0.67%
[3]
  inhibition: 1.8%

## O=C(Nc1cccc(-c2ccc(-c3nc4cc(C(F)(F)F)ccc4[nH]3)s2)c1)c1cccnc1
[1]
  inhibition: 4.93%
[2]
  inhibition: 4.73%
[3]
  inhibition: 4.16%

## O=C(Nc1ccc(C(=O)Nc2cccc(C3=NCCN3)c2)cc1)Nc1ccc(C2=NCCN2)cc1
[1]
  inhibition: -1.17%
[2]
  inhibition: 0.34%
[3]
  inhibition: -0.6%

## COc1ccc2ncc(F)c(CCN3C[C@H](CNCc4cc(C#N)c5c(c4)OCCO5)[C@H](O)C3)c2n1
[1]
  inhibition: 7.97%
[2]
  inhibition: 8.03%
[3]
  inhibition: 1.91%

## COc1cc(C)nc2ccc(NC(=O)c3cc([N+](=O)[O-])cc([N+](=O)[O-])c3)cc12
[1]
  inhibition: 2.43%
[2]
  inhibition: 0.24%
[3]
  inhibition: 3.33%

## CCOc1ccccc1C1C(C(=O)C(C)(C)C)N2c3ccc(Br)cc3C=CC2C12C(=O)c1ccccc1C2=O (centres undefined)
[1]
  inhibition: 72.3%
[2]
  inhibition: 76.5%
[3]
  inhibition: 57.1%

## COc1ccc2nccc([C@@H](O)CN3CCC(NC(=O)/C=C/c4cccc(-c5ccccc5)c4)CC3)c2c1
[1]
  inhibition: 7.76%
[2]
  inhibition: 6.73%
[3]
  inhibition: 0.36%

## COc1ccc2oc(=O)c(C#N)c(O)c2c1
[1]
  inhibition: -0.47%
[2]
  inhibition: -0.32%
[3]
  inhibition: 0.54%

## O=[N+]([O-])c1ccc(/C=N/Nc2cc(-c3ccccc3)nc3ccccc23)o1
[1]
  inhibition: 9.16%
[2]
  inhibition: 7.41%
[3]
  inhibition: 5.71%

## COc1ccc(Oc2ccc(-c3c(O)cc(C)nc3C)cc2)cc1
[1]
  inhibition: 2.96%
[2]
  inhibition: 3.75%
[3]
  inhibition: 1.27%

## Oc1ccc(Br)cc1-c1nc2ccc(Cl)cc2nc1-c1cc(Br)ccc1O
[1]
  inhibition: 1.9%
[2]
  inhibition: 1.4%
[3]
  inhibition: 2.66%

## COc1cc2nc(N3CCC(CNC(=O)c4ccc(NC(=O)c5ccc(Cl)cc5)cc4)CC3)nc(N)c2cc1OC
[1]
  inhibition: 0.04%
[2]
  inhibition: 0.98%
[3]
  inhibition: 0.86%

## Nc1cccc(C=CC(=O)N=c2cc[nH]c3ccccc23)c1
[1]
  inhibition: -0.24%
[2]
  inhibition: 0.74%
[3]
  inhibition: -2.1%

## CC(=O)Nc1cccc(C(=O)Nc2cccc(-c3ccc(-c4nc5cccc(C)c5[nH]4)cc3)c2)c1
[1]
  inhibition: 0.33%
[2]
  inhibition: 1.27%
[3]
  inhibition: 4.99%

## O=C(Nc1ccc(N2CCCCC2)c(Cl)c1)c1ccc(Br)o1
[1]
  inhibition: 1.4%
[2]
  inhibition: 2.17%
[3]
  inhibition: 2.35%

## N=C(Nc1cccc(Cc2ccccc2)n1)Nc1ncccn1
[1]
  inhibition: 2.06%
[2]
  inhibition: 1.79%
[3]
  inhibition: 1.88%

## COc1ccc(-n2ccnc2)cc1CNC1CCN(CC2Cn3c(=O)ccc4ccc(F)c2c43)CC1 (centres undefined)
[1]
  inhibition: 4.7%
[2]
  inhibition: 4.54%
[3]
  inhibition: 5.24%

## c1cc2[nH]c(CCCc3nc4cc(C5=N[C@H]6CCCC[C@H]6N5)ccc4[nH]3)nc2cc1C1=N[C@@H]2CCCC[C@@H]2N1
[1]
  inhibition: 0.97%
[2]
  inhibition: 1.75%
[3]
  inhibition: 0.34%

## Cc1noc(C)c1-c1ccc2c(Nc3ccccc3C(C)(C)C)c(C(=O)NCc3ccccc3)cnc2c1
[1]
  inhibition: 6.6%
[2]
  inhibition: 7.11%
[3]
  inhibition: 3.62%

## Cc1cc(C(=O)Nc2ccc3c(c2)CCN3C2CCN(Cc3ccc(F)cc3Cl)C2)no1 (centres undefined)
[1]
  inhibition: 4.11%
[2]
  inhibition: 3.71%
[3]
  inhibition: 3.86%

## Cc1ccn2cc(-c3ccc(NC(=O)c4ccc(Br)o4)cc3)nc2c1
[1]
  inhibition: 1.17%
[2]
  inhibition: 2.74%
[3]
  inhibition: 0.61%

## CCN(CC)CCN(Cc1ccc(-c2ccc(C(F)(F)F)cc2)cc1)C(=O)Cn1c(SCc2ccc(F)c(F)c2F)nc(=O)c2c1CCC2
[1]
  inhibition: 2.57%
[2]
  inhibition: 4.02%
[3]
  inhibition: 3.4%

## CN(C)c1cccc(-c2cnc3ccc(NCc4cccc(Cl)c4)nn23)c1
[1]
  inhibition: 1.27%
[2]
  inhibition: 2.01%
[3]
  inhibition: 1.77%

## CC(Sc1nc(-c2ccccc2)c(-c2ccccc2)o1)C(=O)NC1CC1 (centres undefined)
[1]
  inhibition: -2%
[2]
  inhibition: 1.75%
[3]
  inhibition: 0.3%

## Cc1cccc(Cn2c(C(N)=O)nn(-c3ccc([N+](=O)[O-])cc3C#N)c2=S)c1
[1]
  inhibition: 11.5%
[2]
  inhibition: 11.7%
[3]
  inhibition: 11.7%

## CCN(CCCN1CCCCC1)c1cc(C)nc(Nc2cccc(OC(F)(F)F)c2)n1
[1]
  inhibition: 1.17%
[2]
  inhibition: 1.62%
[3]
  inhibition: 2.65%

## Cc1cc(Nc2cccc(C(F)(F)F)c2)nc(Nc2cccc(C(F)(F)F)c2)n1
[1]
  inhibition: 4.73%
[2]
  inhibition: 4.81%
[3]
  inhibition: -0.49%

## COc1ccc2c(NN=Cc3ccc(F)cc3)ccnc2c1
[1]
  inhibition: 1.29%
[2]
  inhibition: 2.43%
[3]
  inhibition: 1.85%

## CN(C)CCCN1CCN(C(=O)c2cccc(-c3noc(C(F)(F)F)n3)c2)CC1
[1]
  inhibition: 2.61%
[2]
  inhibition: 3.52%
[3]
  inhibition: 3.7%

## COc1ccc(Nc2nccc(-c3c(-c4cccc(NC(=O)c5c(F)cccc5F)c4)nn4ccccc34)n2)cc1Cl
[1]
  inhibition: 0.2%
[2]
  inhibition: 1.51%
[3]
  inhibition: -0.51%

## Cc1cc(Cl)c(Cl)cc1NC(=O)Nc1cccc(C(F)(F)F)c1
[1]
  inhibition: 1.27%
[2]
  inhibition: -0.59%
[3]
  inhibition: -0.28%

## COc1ccc(CCNCCCCCCNCCc2ccc(Cl)c(Cl)c2)cc1OC
[1]
  inhibition: 4.21%
[2]
  inhibition: 3.9%
[3]
  inhibition: 3.76%
